Screening results deposited in PubChem by several laboratories.
GDH-TPI counter: GDH-TPI coupled enzyme inhibition counter-screen; GDH-TPI coupled enzyme counterscreen, NADH absorbance; inhibition, % at 4.8 µM; actives 1.2% (n = 360,000); AID 588335; in the data active = inhibition above about 30%
Vc quorum ag: inducers of Vibrio cholerae quorum light production without autoinducers; V. cholerae BH1578 lux reporter, luminescence, 6 h; activation, % at 18.7 µM; actives 0.16% (n = 350,000); in the data active = activation mostly above about 9.7%, no sharp cut-off
FBA Mtb inh: inhibits M. tuberculosis FBA enzyme; P9WQA3; purified M. tuberculosis FBA, fluorescence read-out; inhibition, % at 1 µM; actives 2.3% (n = 360,000); AID 588726; in the data active = inhibition above about 27%
RecA splice inh: blocks M. tuberculosis RecA intein splicing | inhibition, % (no concentration beside the values) | actives 0.75% (n = 290,000) | cell-free RecA intein splicing, fluorescence; in the data active = inhibition above about 30%
Target sequence (P9WHJ3 whole entry, looked up, canonical isoform): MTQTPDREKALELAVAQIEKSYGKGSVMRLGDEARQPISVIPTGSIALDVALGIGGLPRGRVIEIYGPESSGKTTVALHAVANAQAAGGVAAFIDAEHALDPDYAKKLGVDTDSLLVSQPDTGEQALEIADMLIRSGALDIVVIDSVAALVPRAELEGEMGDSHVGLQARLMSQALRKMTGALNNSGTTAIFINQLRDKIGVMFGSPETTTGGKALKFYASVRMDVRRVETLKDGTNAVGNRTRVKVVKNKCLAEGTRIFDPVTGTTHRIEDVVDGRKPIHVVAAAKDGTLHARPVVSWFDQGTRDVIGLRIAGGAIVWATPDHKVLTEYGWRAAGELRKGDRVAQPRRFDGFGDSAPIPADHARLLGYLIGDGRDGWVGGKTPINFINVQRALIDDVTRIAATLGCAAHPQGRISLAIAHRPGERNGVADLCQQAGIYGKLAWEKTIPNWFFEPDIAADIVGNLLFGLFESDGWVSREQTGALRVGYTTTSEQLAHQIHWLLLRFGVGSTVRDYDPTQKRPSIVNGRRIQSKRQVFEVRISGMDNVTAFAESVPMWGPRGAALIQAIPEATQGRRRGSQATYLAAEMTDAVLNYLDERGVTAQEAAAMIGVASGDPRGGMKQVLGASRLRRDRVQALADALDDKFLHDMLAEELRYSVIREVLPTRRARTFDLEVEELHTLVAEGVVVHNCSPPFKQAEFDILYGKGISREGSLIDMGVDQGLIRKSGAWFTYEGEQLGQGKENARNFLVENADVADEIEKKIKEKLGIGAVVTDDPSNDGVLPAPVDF
Rv3671c protease: inhibits the M. tuberculosis serine protease Rv3671c | P9WHR9 | actives 0.048% (n = 320,000) | inhibition, % at 5.96 µM; in the data active = inhibition above about 38%;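 note: extracellular domain of Rv3671c used as enzyme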
UGM FP inh: Mtb UDP-galactopyranose mutase inhibition | AID 504406 | actives 0.06% (n = 320,000) | purified UGM, fluorescence polarization probe displacement | P9WIQ1 | inhibition, % at 10 µM; in the data active = inhibition above about 10%, passing the limit was not always enough
A number is an active result. An excerpt weighted towards active compounds, which were near 4.1% of everything screened.

Cc1ccc(-c2[nH]nc3c2C(c2ccccc2OC(=O)N2CCOCC2)C(C#N)=C(N)O3)cc1 (configuration not stated) was read as Rv3671c protease inactive and UGM FP inh inactive.
Screening CCCOc1cccc(C2C(C(=O)c3ccc(C)o3)=C(O)C(=O)N2c2nc(C)c(C(C)=O)s2)c1 (configuration not stated) returned GDH-TPI counter inactive, Vc quorum ag inactive, FBA Mtb inh inactive, RecA splice inh inactive, Rv3671c protease inactive and UGM FP inh inactive.
`Cc1ccc(N(CC(=O)N/N=C/c2cc(C)n(-c3ccccc3)c2C)S(C)(=O)=O)c(C)c1` gave GDH-TPI counter inactive, Vc quorum ag inactive, FBA Mtb inh inactive, RecA splice inh inactive, Rv3671c protease inactive and UGM FP inh inactive.
Screening Cc1ccc(CSCc2nc3ccccc3[nH]2)cc1 returned GDH-TPI counter inactive, Vc quorum ag inactive, FBA Mtb inh inactive and RecA splice inh inactive.
COCCCNC(=S)NNC(=O)c1ccc2c(c1)OCO2 was read as GDH-TPI counter inactive, FBA Mtb inh inactive, RecA splice inh inactive, Rv3671c protease inactive and UGM FP inh inactive.
CC(=O)c1cc2cc(O)ccc2o1 was read as GDH-TPI counter inactive, Vc quorum ag inactive, FBA Mtb inh active, RecA splice inh inactive, Rv3671c protease inactive and UGM FP inh inactive.
CS(=O)(=O)c1ccc2nc(NC(=O)c3cc([N+](=O)[O-])cc([N+](=O)[O-])c3)sc2c1 was read as GDH-TPI counter inactive, Vc quorum ag inactive, FBA Mtb inh inactive, RecA splice inh inactive, Rv3671c protease inactive and UGM FP inh inactive.
Screening COc1cc(/C=N\NC(=O)c2ccc(Cn3nc([N+](=O)[O-])c(Cl)c3C)o2)ccc1O returned GDH-TPI counter 40.3, Vc quorum ag inactive, FBA Mtb inh inactive, RecA splice inh inactive, Rv3671c protease inactive and UGM FP inh inactive.
For NC(=O)c1c(NC(=O)c2ccc(F)cc2Cl)sc2c1CCC2 the results were GDH-TPI counter inactive, Vc quorum ag inactive, FBA Mtb inh inactive, RecA splice inh inactive, Rv3671c protease inactive and UGM FP inh inactive.
`O=C(O)c1cc(-c2ccccc2)nc2ccccc12` gave GDH-TPI counter inactive, Vc quorum ag inactive, FBA Mtb inh inactive, RecA splice inh inactive, Rv3671c protease inactive and UGM FP inh inactive.
`CCOC(=O)c1ccc(-c2c(-c3ccccc3OC)oc3ccccc23)cc1F` gave GDH-TPI counter inactive, Vc quorum ag inactive, FBA Mtb inh 28.1, Rv3671c protease inactive and UGM FP inh inactive.
For Cc1cccn2c(=O)c3cc(C(=O)NCc4ccc(F)cc4)c(=N)n(CC4CCCO4)c3nc12 (configuration not stated) the results were GDH-TPI counter inactive, Vc quorum ag inactive, FBA Mtb inh active, RecA splice inh inactive, Rv3671c protease inactive and UGM FP inh inactive.
O=C(COC(=O)c1c(F)cccc1F)NCCNC(=O)COC(=O)c1c(F)cccc1F was read as GDH-TPI counter inactive, Vc quorum ag inactive, FBA Mtb inh inactive, RecA splice inh inactive, Rv3671c protease inactive and UGM FP inh inactive.
CC1(C)CC[C@]2(CO)[C@@H](O)C[C@]3(C)C(=CCC4[C@@]5(C)CC[C@H](O)C(C)(C)C5CC[C@]43C)[C@@H]2C1 (some centres not stated) was read as RecA splice inh inactive, Rv3671c protease inactive and UGM FP inh inactive.
Screening CCN(CC)C(=O)COc1ccc(-c2nnc(Nc3ccc(OC)c(C(=O)NC)c3)c3ccccc23)cc1 returned GDH-TPI counter 46, Vc quorum ag inactive, FBA Mtb inh inactive, RecA splice inh inactive, Rv3671c protease inactive and UGM FP inh inactive.
`Cc1cc(=O)oc2c(CN(CC(C)C)CC(C)C)c(O)ccc12` gave RecA splice inh inactive, Rv3671c protease inactive and UGM FP inh inactive.
`c1ccc(C2Nc3ccccc3-c3nc4ccccc4n32)nc1` (configuration not stated) gave GDH-TPI counter inactive, Vc quorum ag inactive, FBA Mtb inh 119, RecA splice inh inactive, Rv3671c protease inactive and UGM FP inh inactive.
COc1ccc(Cc2c(-c3cccc(Cl)c3)nc3c(C)cc(Br)cn23)c(C)c1 was read as FBA Mtb inh inactive.
Screening CCOc1cc(CNS(=O)(=O)c2ccc3c(c2)CC(=O)N3C)cc(OCC)c1OCC returned GDH-TPI counter inactive, Vc quorum ag inactive, FBA Mtb inh inactive, RecA splice inh inactive, Rv3671c protease inactive and UGM FP inh inactive.
Nc1ccnc(=O)[nH]1 was read as GDH-TPI counter inactive, Vc quorum ag inactive, FBA Mtb inh inactive, RecA splice inh inactive, Rv3671c protease inactive and UGM FP inh inactive.
`Cc1ccc(OCC(=O)NNC(=O)CSC(=S)N2CCCC2)cc1` gave GDH-TPI counter inactive, Vc quorum ag inactive and FBA Mtb inh inactive.
O=C(O)[C@@H]1CCCN1S(=O)(=O)c1cccc2cccnc12 was read as GDH-TPI counter inactive, Vc quorum ag inactive, FBA Mtb inh inactive, Rv3671c protease inactive and UGM FP inh inactive.
`O=C(Nc1ccc(Cl)c(Cl)c1)c1ccccc1` gave GDH-TPI counter inactive, Vc quorum ag inactive, FBA Mtb inh inactive, Rv3671c protease inactive and UGM FP inh inactive.
O=C(NCc1ccco1)c1cc2ccc(O)cc2oc1=O was read as GDH-TPI counter inactive, Vc quorum ag inactive, FBA Mtb inh active, RecA splice inh inactive, Rv3671c protease inactive and UGM FP inh inactive.
Screening O=c1oc2ccccc2cc1-c1nc2c(s1)CCCC2 returned GDH-TPI counter inactive, Vc quorum ag inactive, FBA Mtb inh 138.7, RecA splice inh inactive, Rv3671c protease inactive and UGM FP inh inactive.
`Clc1cccc(Cl)c1/C=C/c1nc2ccccc2[nH]1` gave GDH-TPI counter inactive, Vc quorum ag inactive, FBA Mtb inh 138.5, RecA splice inh inactive, Rv3671c protease inactive and UGM FP inh inactive.
Screening COC(CNC(=O)c1coc2nc3ccccc3nc12)OC returned GDH-TPI counter inactive, Vc quorum ag inactive, FBA Mtb inh 120.1, RecA splice inh inactive, Rv3671c protease inactive and UGM FP inh inactive.
For CCCCOc1ccc(C(=O)C(CN2CCOCC2)c2ccccc2)cc1 (configuration not stated) the results were GDH-TPI counter inactive, Vc quorum ag inactive, FBA Mtb inh inactive, RecA splice inh 31.6, Rv3671c protease inactive and UGM FP inh inactive.
`O=C(NCc1ccco1)c1ccccc1NS(=O)(=O)c1cccs1` gave GDH-TPI counter inactive, Vc quorum ag inactive, FBA Mtb inh inactive, RecA splice inh inactive, Rv3671c protease inactive and UGM FP inh inactive.
Cc1ccc(/C=N/NC(=O)c2ccncc2)o1 was read as GDH-TPI counter 38, Vc quorum ag inactive, FBA Mtb inh inactive, RecA splice inh inactive, Rv3671c protease inactive and UGM FP inh inactive.
Cc1ccccc1N(CC(=O)N1CCN(Cc2ccccc2)CC1)S(C)(=O)=O was read as GDH-TPI counter inactive, Vc quorum ag inactive and FBA Mtb inh inactive.
